Reference: the supplement of paper PMC10849652
Of roughly 7,900 targets only a part is listed; those with a hit were picked by preference. About 0.6% of all pairs of compound and target were hits. Unmarked numbers belong to inactive results.

Legend:
Assay in all cases: log2 fold change, soluble protein after heating vs DMSO (PISA); higher = thermal stabilisation; K562 cells, 10 uM, 30 min; active = over 0.2 and 3.5 SD of the protein, either way, in both replicates (recomputed)
saracatinib = compound: CN1CCN(CCOc2cc(OC3CCOCC3)c3c(Nc4c(Cl)ccc5c4OCO5)ncnc3c2)CC1 [saracatinib]
Summary of the method: (§1)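 K562 cells at 2×10^6 cells/mL were given 10 μM compound for 30 min. Aliquots then went through 3 min of heating across 48°C-58°C, were pooled, and were extracted in PBS with 0.5% NP-40 at 4°C, and the supernatant after 21,000xg for 90 min was quantified by TMTpro 16plex LC-MS/MS with channel sums equalised. Thermal stability relative to control samples, from duplicates, is given as log2 fold change.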

sotrastaurin = compound: CN1CCN(c2nc(C3=C(c4c[nH]c5ccccc45)C(=O)NC3=O)c3ccccc3n2)CC1 [sotrastaurin]
Summary of the method: as §1

alvocidib = compound: CN1CC[C@H](c2c(O)cc(O)c3c(=O)cc(-c4ccccc4Cl)oc23)[C@H](O)C1 [alvocidib]
Summary of the method: as §1

Tubastatin A = compound: CN1CCc2c(c3ccccc3n2Cc2ccc(C(=O)NO)cc2)C1 [Tubastatin A]
Summary of the method: as §1

[1] = compound: CNC(=O)C1=CC=CC=C1NC2=NC(=NC=C2Cl)NC3=C(C=C(C=C3)N4CCOCC4)OC
Summary of the method: as §1

defactinib = compound: CNC(=O)c1ccc(Nc2ncc(C(F)(F)F)c(NCc3nccnc3N(C)S(C)(=O)=O)n2)cc1 [defactinib]
Summary of the method: as §1

rucaparib = compound: CNCc1ccc(-c2[nH]c3cc(F)cc4c3c2CCNC4=O)cc1 [rucaparib]
Summary of the method: as §1

[2] = compound: CNc1nc(-c2ccc3c(N)n[nH]c3c2)cc(N2C[C@@H](C(=O)NC3CCCCC3)CC[C@H]2C)n1
Summary of the method: as §1

encorafenib = compound: COC(=O)N[C@@H](C)CNc1nccc(-c2cn(C(C)C)nc2-c2cc(Cl)cc(NS(C)(=O)=O)c2F)n1 [encorafenib]
Summary of the method: as §1

[3] = compound: COC(=O)[C@H](CCSC)NC(=O)C1=C(C=C(C=C1)NC[C@H](CS)N)C2=CC=CC=C2
Summary of the method: as §1

[4] = compound: COC1=CC=C(C=C1)CN2C=CC3=C2C=C(C=C3)C(=O)NO
Summary of the method: as §1

filanesib = compound: CON(C)C(=O)N1N=C(c2cc(F)ccc2F)S[C@@]1(CCCN)c1ccccc1 [filanesib]
Summary of the method: as §1

zotarolimus = compound: CO[C@H]1C[C@@H]2CC[C@@H](C)[C@@](O)(O2)C(=O)C(=O)N2CCCC[C@H]2C(=O)O[C@H]([C@H](C)C[C@@H]2CC[C@H](n3cnnn3)[C@H](OC)C2)CC(=O)[C@H](C)/C=C(\C)[C@@H](O)[C@@H](OC)C(=O)[C@H](C)C[C@H](C)/C=C/C=C/C=C/1C [zotarolimus]
Summary of the method: as §1

idasanutlin = compound: COc1cc(C(=O)O)ccc1NC(=O)[C@@H]1N[C@@H](CC(C)(C)C)[C@](C#N)(c2ccc(Cl)cc2F)[C@H]1c1cccc(Cl)c1F [idasanutlin]
Summary of the method: as §1

alisertib = compound: COc1cc(Nc2ncc3c(n2)-c2ccc(Cl)cc2C(c2c(F)cccc2OC)=NC3)ccc1C(=O)O [alisertib]
Summary of the method: as §1

[5] = compound: COc1cc2nc(-c3cc(F)ccc3O)nc(N[C@@H]3CNC[C@H]3C(C)(C)O)c2cc1OC
Summary of the method: as §1

gefitinib = compound: COc1cc2ncnc(Nc3ccc(F)c(Cl)c3)c2cc1OCCCN1CCOCC1 [gefitinib]
Summary of the method: as §1

[6] = compound: COc1cccc2cc(-c3nc([C@H]4CC[C@H](C(=O)O)CC4)n4ncnc(N)c34)[nH]c12
Summary of the method: as §1

lapatinib = compound: CS(=O)(=O)CCNCc1ccc(-c2ccc3ncnc(Nc4ccc(OCc5cccc(F)c5)c(Cl)c4)c3c2)o1 [lapatinib]
Summary of the method: as §1

pictilisib = compound: CS(=O)(=O)N1CCN(Cc2cc3nc(-c4cccc5[nH]ncc45)nc(N4CCOCC4)c3s2)CC1 [pictilisib]
Summary of the method: as §1

Chain of UniProt O95628 (O95628 whole entry, looked up): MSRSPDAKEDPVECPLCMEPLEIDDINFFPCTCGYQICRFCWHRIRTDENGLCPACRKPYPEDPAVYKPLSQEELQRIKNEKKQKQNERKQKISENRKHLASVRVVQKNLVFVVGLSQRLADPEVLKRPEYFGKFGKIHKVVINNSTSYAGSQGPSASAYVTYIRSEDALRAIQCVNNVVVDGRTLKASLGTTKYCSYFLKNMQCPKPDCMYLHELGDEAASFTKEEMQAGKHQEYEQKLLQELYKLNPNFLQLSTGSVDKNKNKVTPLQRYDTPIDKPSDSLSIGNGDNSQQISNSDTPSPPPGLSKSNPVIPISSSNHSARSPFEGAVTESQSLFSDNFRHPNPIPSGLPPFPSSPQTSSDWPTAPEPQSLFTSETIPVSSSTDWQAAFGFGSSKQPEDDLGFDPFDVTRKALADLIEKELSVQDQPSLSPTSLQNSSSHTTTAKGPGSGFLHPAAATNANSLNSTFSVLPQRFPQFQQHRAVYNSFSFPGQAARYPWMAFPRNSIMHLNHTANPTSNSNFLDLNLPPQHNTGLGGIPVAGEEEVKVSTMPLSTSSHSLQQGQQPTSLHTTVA
Chain of UniProt O75976 (O75976 whole entry, looked up): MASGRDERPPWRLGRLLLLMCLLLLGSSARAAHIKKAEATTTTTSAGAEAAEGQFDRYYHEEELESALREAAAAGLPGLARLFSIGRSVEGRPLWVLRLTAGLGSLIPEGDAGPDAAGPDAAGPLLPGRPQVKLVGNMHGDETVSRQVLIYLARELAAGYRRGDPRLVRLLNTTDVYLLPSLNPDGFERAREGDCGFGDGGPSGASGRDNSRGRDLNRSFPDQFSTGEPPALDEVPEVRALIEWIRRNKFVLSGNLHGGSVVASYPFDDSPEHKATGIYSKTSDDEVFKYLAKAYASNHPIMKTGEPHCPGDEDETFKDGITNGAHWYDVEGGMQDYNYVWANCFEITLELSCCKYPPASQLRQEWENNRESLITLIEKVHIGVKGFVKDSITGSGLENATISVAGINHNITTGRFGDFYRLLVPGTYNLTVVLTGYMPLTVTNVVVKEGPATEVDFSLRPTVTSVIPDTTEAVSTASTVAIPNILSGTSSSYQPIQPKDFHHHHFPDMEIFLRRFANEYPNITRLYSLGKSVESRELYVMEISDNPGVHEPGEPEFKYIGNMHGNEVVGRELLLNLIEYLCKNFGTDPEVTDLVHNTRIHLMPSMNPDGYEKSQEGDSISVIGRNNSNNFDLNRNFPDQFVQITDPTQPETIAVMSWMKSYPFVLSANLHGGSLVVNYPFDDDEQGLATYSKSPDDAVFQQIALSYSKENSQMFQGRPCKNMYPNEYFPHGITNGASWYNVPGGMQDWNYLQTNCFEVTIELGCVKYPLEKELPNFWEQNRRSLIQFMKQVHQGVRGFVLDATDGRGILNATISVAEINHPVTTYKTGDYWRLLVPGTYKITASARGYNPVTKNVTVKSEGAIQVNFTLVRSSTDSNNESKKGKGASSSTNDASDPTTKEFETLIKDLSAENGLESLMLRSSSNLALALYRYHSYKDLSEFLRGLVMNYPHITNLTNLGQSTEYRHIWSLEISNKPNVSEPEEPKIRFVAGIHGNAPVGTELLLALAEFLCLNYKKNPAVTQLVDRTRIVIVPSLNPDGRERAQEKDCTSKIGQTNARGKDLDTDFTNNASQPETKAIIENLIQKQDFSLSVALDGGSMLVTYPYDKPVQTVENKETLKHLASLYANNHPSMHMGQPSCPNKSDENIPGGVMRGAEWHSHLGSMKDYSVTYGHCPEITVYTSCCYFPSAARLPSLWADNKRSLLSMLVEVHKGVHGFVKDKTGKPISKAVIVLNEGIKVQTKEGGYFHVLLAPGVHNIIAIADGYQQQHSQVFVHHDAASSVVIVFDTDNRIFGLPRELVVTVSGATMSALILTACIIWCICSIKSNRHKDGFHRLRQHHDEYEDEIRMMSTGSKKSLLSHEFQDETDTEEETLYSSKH
Chain of UniProt Q5VT25 (Q5VT25 whole entry, looked up): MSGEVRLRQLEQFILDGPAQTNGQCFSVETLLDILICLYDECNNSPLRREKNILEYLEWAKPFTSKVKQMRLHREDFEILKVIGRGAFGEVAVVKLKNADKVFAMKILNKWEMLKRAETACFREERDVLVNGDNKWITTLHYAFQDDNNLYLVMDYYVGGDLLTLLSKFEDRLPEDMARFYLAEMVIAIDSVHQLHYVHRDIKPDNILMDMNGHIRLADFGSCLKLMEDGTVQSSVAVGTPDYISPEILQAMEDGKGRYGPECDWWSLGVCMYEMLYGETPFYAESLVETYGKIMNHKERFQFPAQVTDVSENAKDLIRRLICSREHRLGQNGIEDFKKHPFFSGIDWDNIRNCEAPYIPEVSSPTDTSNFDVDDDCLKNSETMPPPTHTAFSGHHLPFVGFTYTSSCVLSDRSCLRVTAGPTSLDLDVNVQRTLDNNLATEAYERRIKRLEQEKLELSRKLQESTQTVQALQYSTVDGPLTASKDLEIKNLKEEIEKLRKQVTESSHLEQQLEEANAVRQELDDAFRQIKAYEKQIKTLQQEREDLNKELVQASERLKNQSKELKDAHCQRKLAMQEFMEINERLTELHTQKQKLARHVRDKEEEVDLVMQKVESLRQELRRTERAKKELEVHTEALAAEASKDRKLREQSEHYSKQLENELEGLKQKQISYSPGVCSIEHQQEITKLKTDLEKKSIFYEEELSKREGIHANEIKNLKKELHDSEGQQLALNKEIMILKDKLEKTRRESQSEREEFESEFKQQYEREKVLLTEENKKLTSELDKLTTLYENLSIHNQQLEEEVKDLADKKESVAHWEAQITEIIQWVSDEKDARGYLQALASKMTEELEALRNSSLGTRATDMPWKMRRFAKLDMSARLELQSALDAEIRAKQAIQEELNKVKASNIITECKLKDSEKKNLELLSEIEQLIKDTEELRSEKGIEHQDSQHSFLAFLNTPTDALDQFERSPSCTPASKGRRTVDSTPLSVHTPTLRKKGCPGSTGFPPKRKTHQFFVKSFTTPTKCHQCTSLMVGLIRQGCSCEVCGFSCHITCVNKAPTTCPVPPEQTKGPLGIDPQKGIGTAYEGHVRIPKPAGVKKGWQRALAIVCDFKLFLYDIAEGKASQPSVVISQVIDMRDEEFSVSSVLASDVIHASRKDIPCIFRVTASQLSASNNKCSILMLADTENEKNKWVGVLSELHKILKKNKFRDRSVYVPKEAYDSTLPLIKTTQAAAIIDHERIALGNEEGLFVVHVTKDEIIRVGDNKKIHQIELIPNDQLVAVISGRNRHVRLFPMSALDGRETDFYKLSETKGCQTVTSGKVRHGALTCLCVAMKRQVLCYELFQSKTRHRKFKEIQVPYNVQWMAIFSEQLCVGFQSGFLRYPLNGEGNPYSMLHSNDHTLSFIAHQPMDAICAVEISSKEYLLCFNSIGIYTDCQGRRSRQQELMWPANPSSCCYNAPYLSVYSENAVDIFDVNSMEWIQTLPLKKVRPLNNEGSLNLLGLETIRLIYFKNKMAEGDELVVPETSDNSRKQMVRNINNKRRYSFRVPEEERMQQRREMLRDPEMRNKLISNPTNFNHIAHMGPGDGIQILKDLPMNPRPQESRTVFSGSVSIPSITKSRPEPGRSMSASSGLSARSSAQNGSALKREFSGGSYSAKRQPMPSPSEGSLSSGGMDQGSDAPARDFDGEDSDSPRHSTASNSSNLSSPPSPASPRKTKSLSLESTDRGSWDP
Chain of UniProt Q8N4Q1 (Q8N4Q1 whole entry, looked up): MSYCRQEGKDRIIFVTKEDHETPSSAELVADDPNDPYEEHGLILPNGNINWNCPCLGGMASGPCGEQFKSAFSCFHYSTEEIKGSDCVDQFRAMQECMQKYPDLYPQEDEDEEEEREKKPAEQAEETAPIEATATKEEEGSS
Chain of UniProt Q96CF2 (Q96CF2 whole entry, looked up): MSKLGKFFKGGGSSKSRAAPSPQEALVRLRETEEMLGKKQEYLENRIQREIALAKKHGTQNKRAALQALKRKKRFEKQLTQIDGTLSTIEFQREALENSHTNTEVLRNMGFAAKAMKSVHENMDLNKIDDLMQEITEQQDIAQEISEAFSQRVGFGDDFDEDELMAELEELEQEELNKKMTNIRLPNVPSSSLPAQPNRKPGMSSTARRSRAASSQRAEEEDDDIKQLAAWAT
Chain of UniProt Q5RI15 (Q5RI15 whole entry, looked up): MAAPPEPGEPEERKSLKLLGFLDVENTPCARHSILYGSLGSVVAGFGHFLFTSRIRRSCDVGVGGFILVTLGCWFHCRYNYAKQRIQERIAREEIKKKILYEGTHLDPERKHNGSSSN
Chain of UniProt P23786 (P23786 whole entry, looked up): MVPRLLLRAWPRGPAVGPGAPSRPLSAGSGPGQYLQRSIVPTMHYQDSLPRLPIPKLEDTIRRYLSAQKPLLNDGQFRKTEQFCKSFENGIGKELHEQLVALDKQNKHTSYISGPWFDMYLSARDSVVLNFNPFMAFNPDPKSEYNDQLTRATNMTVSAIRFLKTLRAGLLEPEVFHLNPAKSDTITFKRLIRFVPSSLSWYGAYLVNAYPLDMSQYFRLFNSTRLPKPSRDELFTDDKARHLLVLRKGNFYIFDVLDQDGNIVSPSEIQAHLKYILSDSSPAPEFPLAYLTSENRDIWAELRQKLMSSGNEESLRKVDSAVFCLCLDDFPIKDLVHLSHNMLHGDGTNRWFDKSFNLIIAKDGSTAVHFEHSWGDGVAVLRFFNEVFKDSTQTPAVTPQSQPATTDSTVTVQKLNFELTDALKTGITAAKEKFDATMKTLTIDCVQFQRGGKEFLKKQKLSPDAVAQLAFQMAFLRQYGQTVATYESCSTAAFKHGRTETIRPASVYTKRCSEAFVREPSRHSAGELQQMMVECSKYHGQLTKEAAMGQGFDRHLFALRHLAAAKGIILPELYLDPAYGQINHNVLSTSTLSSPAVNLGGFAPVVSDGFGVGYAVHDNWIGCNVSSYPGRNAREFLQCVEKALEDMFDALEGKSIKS
Chain of UniProt Q99627 (Q99627 whole entry, looked up): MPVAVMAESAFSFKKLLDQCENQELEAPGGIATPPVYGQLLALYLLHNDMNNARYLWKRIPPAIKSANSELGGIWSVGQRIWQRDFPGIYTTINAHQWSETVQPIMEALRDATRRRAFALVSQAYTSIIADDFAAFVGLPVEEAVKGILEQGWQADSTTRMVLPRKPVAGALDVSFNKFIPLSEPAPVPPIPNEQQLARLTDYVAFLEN

Target | log2 fold change (saracatinib) | log2 fold change (sotrastaurin) | log2 fold change (alvocidib) | log2 fold change (Tubastatin A) | log2 fold change [1] | log2 fold change (defactinib) | log2 fold change (rucaparib) | log2 fold change [2] | log2 fold change (encorafenib) | log2 fold change [3] | log2 fold change [4] | log2 fold change (filanesib) | log2 fold change (zotarolimus) | log2 fold change (idasanutlin) | log2 fold change (alisertib) | log2 fold change [5] | log2 fold change (gefitinib) | log2 fold change [6] | log2 fold change (lapatinib) | log2 fold change (pictilisib)
CPD (UniProt O75976) | -0.047 | -0.011 | -0.007 | 0.03 | -0.002 | -0.026 | 0.017 | -0.006 | 0.042 | 0.012 | 0.022 | 0.082 | -0.045 | -0.005 | -0.038 | 0.046 | 0.007 | 0.015 | -0.01 | 0.034
CPT2 (UniProt P23786) | -0.089 | -0.136 | -0.062 | 0.032 | 0.147 | -0.164 | -0.096 | 0.363 | -0.074 | -0.057 | 0.114 | -0.207 | 0.798 (active) | 0.806 (active) | -0.067 | -0.199 | 0.343 | -0.005 | 0.058 | 0.57
CHMP4C (UniProt Q96CF2) | 0 | 0.042 | 0.02 | -0.009 | -0.173 | -0.047 | -0.032 | -0.138 | -0.097 | 0.007 | 0.163 | 0.014 | -0.028 | -0.001 | 0.037 | 0.064 | -0.014 | 0.02 | -0.027 | -0.005
CDK13 (UniProt Q14004) | -0.133 | -0.121 | -0.061 | 0.042 | -0.071 | -0.01 | 0.06 | -0.129 | 0.104 | 0.036 | -0.323 | 0.169 | 0.029 | 0.215 | -0.141 | -0.197 | 0.001 | 0.037 | 0.054 | -0.048
COX5B (UniProt P10606) | -0.076 | 0.113 | -0.018 | 0.052 | 0 | -0.046 | -0.01 | 0.024 | -0.033 | 0.006 | 0.012 | 0.212 | 0.094 | 0.019 | -0.103 | 0.004 | 0.011 | 0.015 | -0.038 | -0.04
CMTM3 (UniProt Q96MX0) | -0.006 | -0.01 | -0.022 | -0.012 | -0.019 | -0.096 | 0.129 | -0.075 | -0.072 | 0.05 | -0.122 | 0.105 | -0.075 | -0.045 | -0.069 | -0.018 | 0.021 | 0.035 | -0.062 | -0.091
CNOT4 isoform 6 (UniProt O95628) | 0 | 0.003 | -0.095 | -0.003 | -0.014 | -0.03 | -0.044 | -0.07 | -0.023 | -0.015 | -0.057 | 0.017 | -0.023 | -0.001 | -0.036 | 0.037 | -0.007 | -0.012 | -0.008 | 0.036
CIZ1 (UniProt Q9ULV3) | 0.046 | -0.075 | -0.074 | 0.102 | -0.11 | -0.117 | 0.027 | -0.109 | -0.038 | -0.001 | 0.039 | 0.04 | -0.006 | 0.054 | -0.042 | -0.106 | -0.099 | 0.034 | 0.025 | 0.05
CRK (UniProt P46108) | -0.768 (active) | 0 | -0.032 | 0.092 | -0.003 | -0.056 | -0.025 | -0.006 | 0.021 | -0.024 | 0.072 | 0.008 | 0.144 | 0.061 | -0.107 | 0.011 | -0.006 | 0.025 | 0.012 | 0.043
CDC42BPA isoform 6 (UniProt Q5VT25) | -0.093 | -0.47 (active) | -0.688 (active) | 0.022 | -0.037 | -0.183 | 0.088 | -0.031 | 0.06 | -0.064 | -0.005 | 0.009 | 0.081 | 0.004 | -0.04 | -1.1 (active) | -0.096 | -0.027 | 0.106 | 0.118
COX20 isoform 2 (UniProt Q5RI15) | 0.005 | 0.008 | -0.025 | -0.062 | -0.028 | -0.017 | 0.044 | -0.025 | -0.108 | 0.009 | -0.029 | -0.011 | -0.029 | -0.039 | -0.025 | 0.06 | -0.01 | 0.012 | -0.014 | -0.081
CHCHD4 isoform 2 (UniProt Q8N4Q1) | 0.277 | 0.003 | -0.14 | 0.061 | 0.199 | -0.049 | -0.007 | 0.202 | -0.046 | -0.034 | 0 | -0.059 | 0.032 | -0.043 | -0.099 | -0.285 | 0.011 | 0.102 | 0.341 | -0.016
CNDP2 (UniProt Q96KP4) | -0.016 | -0.003 | -0.062 | -0.226 (active) | -0.014 | -0.006 | -0.041 | 0.028 | 0.001 | 0.124 | -0.171 | -0.145 | 0.041 | -0.024 | -0.049 | -0.001 | -0.008 | 0.027 | 0.017 | 0.021
CASP2 (UniProt P42575) | -0.1 | -0.048 | -0.084 | 0.082 | 0.037 | -0.08 | -0.006 | 0.053 | 0.133 | -0.005 | 0.122 | -0.02 | 0.047 | -0.067 | -0.019 | -0.245 | -0.082 | 0.072 | -0.323 (active) | 0.069
COPS8 (UniProt Q99627) | -0.013 | -0.052 | -0.071 | -0.025 | -0.039 | -0.03 | -0.015 | 0.018 | 0.011 | -0.021 | 0.006 | 0.023 | 0.045 | -0.017 | 0.042 | -0.078 | -0.028 | 0.117 | -0.01 | -0.014
COX15 (UniProt Q7KZN9) | 0.071 | 0.004 | -0.015 | -0.009 | -0.008 | -0.003 | -0.236 (active) | -0.017 | 0.023 | 0.002 | 0.04 | -0.046 | 0.005 | -0.055 | -0.054 | -0.012 | -0.001 | 0.052 | 0.001 | 0.071
